The whole screen tested about 190,000 compounds, of which about 6,900 (3.6%) were called active. This excerpt belongs to a sample that is enriched for actives. Values without a mark were called inactive. Rule as the data show it: active = inhibition above about 50%; inactive = the rest.

The inhibition is the drop in the measured response relative to a control, in per cent.

In this experiment the target is Huntingtin (Homo sapiens) (UniProt P42858). The experiment is described as follows: mutant huntingtin-calmodulin interaction inhibitors – biochemical, AlphaScreen, primary screen (AID 1671202).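 Also: 0% = both proteins with DMSO and 100% = one protein alone.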 The following applies: AlphaScreen His-mHTT/GST-CaM binding, luminescence; at 15 µM, stronger effect = higher value. (Bead proximity is the source of the signal in Alpha formats.)
Sequence of Huntingtin (Homo sapiens) (P42858 whole entry, looked up, stated change not applied): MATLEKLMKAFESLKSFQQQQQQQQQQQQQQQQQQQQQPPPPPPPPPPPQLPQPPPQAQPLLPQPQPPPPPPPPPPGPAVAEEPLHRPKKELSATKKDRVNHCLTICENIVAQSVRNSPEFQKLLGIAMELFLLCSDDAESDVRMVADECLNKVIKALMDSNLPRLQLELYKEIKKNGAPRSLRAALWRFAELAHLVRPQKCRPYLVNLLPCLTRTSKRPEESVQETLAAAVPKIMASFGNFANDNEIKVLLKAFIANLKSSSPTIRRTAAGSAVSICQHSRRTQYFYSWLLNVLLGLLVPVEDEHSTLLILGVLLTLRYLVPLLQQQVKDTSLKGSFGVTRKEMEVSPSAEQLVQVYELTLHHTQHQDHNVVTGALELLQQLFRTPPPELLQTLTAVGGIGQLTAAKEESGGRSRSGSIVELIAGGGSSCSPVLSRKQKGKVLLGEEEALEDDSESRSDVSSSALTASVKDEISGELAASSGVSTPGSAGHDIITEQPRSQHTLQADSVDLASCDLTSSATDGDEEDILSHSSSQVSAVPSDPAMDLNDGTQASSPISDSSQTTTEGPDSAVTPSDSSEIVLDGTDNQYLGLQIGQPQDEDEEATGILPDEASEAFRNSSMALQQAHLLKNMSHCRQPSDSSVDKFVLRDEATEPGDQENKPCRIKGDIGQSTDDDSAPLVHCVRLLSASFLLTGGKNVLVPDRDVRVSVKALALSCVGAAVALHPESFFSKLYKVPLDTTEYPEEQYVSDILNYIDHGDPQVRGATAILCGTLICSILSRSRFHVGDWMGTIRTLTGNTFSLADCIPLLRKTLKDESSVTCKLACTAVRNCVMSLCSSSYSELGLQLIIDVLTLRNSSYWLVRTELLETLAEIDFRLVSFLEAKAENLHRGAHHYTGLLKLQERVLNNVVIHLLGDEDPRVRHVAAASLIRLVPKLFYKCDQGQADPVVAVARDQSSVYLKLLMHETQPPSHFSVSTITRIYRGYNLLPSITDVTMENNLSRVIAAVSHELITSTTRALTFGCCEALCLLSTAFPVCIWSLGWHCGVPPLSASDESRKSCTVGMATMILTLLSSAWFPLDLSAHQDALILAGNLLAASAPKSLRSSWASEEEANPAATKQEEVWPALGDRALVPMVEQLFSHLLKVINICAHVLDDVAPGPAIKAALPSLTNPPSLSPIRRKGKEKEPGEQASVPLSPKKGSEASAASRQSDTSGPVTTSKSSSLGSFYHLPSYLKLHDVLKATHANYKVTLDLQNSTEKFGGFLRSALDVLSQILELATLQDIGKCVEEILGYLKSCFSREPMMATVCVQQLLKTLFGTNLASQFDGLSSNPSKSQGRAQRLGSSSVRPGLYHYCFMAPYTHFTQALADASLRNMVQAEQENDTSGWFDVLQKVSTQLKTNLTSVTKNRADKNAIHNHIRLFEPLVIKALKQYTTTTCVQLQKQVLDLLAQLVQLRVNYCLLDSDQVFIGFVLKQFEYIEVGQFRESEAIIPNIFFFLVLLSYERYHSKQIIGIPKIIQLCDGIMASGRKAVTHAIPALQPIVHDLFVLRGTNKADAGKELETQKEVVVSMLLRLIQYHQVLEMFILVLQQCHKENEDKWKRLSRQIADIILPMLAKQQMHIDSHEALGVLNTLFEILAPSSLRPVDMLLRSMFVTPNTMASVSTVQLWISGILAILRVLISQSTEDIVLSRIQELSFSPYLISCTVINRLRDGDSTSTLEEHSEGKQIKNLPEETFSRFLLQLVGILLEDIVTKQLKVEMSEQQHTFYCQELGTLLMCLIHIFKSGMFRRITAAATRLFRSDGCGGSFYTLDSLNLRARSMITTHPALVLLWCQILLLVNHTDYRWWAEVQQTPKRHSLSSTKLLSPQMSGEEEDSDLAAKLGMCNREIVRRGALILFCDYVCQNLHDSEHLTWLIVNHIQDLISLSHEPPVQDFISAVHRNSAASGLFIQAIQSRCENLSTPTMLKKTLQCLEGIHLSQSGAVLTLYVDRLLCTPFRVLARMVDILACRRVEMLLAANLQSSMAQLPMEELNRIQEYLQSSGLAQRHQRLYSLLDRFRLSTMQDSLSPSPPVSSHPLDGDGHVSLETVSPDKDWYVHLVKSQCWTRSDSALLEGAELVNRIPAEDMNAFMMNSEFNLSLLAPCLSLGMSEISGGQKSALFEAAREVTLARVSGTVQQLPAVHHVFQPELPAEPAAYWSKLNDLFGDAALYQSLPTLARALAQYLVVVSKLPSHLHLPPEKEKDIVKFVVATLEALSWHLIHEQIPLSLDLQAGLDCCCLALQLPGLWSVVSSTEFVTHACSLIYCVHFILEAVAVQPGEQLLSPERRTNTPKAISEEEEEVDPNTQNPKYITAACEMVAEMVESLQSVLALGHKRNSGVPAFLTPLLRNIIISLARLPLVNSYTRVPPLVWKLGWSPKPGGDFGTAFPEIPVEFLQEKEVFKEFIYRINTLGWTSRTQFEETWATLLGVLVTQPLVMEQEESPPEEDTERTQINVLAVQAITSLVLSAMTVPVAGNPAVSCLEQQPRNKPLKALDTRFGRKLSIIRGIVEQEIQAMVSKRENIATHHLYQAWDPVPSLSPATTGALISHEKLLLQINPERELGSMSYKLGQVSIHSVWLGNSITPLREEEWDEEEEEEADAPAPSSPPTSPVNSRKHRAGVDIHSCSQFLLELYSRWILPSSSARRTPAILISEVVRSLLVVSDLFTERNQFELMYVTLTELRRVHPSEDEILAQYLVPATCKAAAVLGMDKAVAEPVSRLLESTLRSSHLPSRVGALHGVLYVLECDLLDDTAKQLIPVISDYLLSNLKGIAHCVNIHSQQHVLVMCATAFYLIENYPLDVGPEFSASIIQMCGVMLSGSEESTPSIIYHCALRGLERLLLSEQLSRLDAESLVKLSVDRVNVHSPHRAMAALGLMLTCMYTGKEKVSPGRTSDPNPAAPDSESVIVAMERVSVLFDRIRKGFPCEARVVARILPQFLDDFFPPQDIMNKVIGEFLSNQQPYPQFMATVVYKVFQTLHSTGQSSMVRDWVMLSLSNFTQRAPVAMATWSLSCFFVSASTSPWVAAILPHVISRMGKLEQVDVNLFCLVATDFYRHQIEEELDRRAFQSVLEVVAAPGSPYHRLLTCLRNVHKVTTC
For the compound `COc1cc(NS(=O)(=O)c2ccc(Nc3nc(-c4cccnc4)cs3)cc2)nc(OC)n1`, the inhibition is 25.8%.

As for `CCN(CCCNC(=O)C1CC(=O)N(C2CCCCCCC2)C1)c1cccc(C)c1` (stereo unspecified), the inhibition is 53% (active).

In the case of `COc1ccc(-c2c(C)c3ccc(OCCN4CCCCC4)cc3oc2=O)cc1OC`, the inhibition was -2.1%.

`Cc1cc(OCC(=O)Nc2c(C)cccc2C)ccc1Cl`: the inhibition was -6.2%.

Turning to `Cc1ccccc1N1CCN(C/C=C/c2ccccc2[N+](=O)[O-])CC1`, the inhibition is 35.9%.

On to `COc1cc(CN2CCN(Cc3cc(OC)c(OC)c(OC)c3)CC2)cc(OC)c1`, for which the inhibition was -4.6%.

With `CCN(CC)c1ncc2c(n1)CCC(C(=O)N(C)c1ccc(C)c(C)c1)C2` (stereo unspecified), the inhibition is 25.8%.

As for `O=C(Nc1c2c(nn1-c1ccc(Cl)cc1)CSC2)c1ccc(F)cc1`, the inhibition is 21%.

Regarding `CCN(CC)CCNC(=O)C1CCN(c2nnc3ccccn23)CC1`, the inhibition is 5.6%.

On to `COc1ccc(C2CC(c3ccc(Cl)cc3Cl)Nc3nc(N)nn32)cc1OC` (stereo unspecified), for which the inhibition was 70.9% (active).

Turning to `O=C(c1ccc(C(F)(F)F)s1)N1CCc2c(nc3cc(-c4ccccc4)[nH]n3c2=O)C1`, the inhibition was 42.1%.

`Cc1nc2c(C(=O)NC3CCCC3)cnn2c(C)c1Cc1cccc(Cl)c1`: the inhibition is 79% (active).

For `COCOCCn1cc(CN2CCS(=O)(=O)N(Cc3ccc(-c4ccccc4)cc3)C(CC(C)C)C2=O)nn1` (stereo unspecified), the inhibition is 60.8% (active).

`CC(C)C(=O)Nc1c2c(nn1-c1ccc(Cl)cc1)CSC2`: the inhibition was -5%.

For the compound `Brc1ccc(Nc2nc(-c3ccc4c(c3)OCO4)cs2)nc1`, the inhibition was -1.1%.

Turning to `O=c1[nH]c(CSCCO)nc2c1C1(CCCCC1)Cc1ccccc1-2`, the inhibition is 16.8%.

As to `Cc1ccc(F)cc1NS(=O)(=O)c1cccc2cccnc12`, the inhibition was 2%.

Take `COc1ccc(-c2cc3c(c4c2ccn4C)C2CCC3C2)cn1` (stereo unspecified): the inhibition was 52.6% (active).

Turning to `COc1ccc2nc(NCCn3cccn3)sc2c1`, the inhibition was -1.7%.

As for `Cc1[nH]c(=O)[nH]c(=O)c1S(=O)(=O)NC1=NCCS1`, the inhibition is 3%.

Take `O=c1[nH]c2c(c(=O)[nH]1)C(c1cc([N+](=O)[O-])ccc1N1CCOCC1)O2` (stereo unspecified): the inhibition is 3%.

`C1=C(N2CCOCC2)/C(=C/c2nc3ccccc3[nH]2)CC1`: the inhibition was 67.1% (active).

`COc1ccccc1Nc1cc(C)nc2ccc(Cl)cc12`: the inhibition is 0%.

In the case of `CC(C)(C)C(=O)NC(n1cccnc1=O)C(Cl)(Cl)Cl` (stereo unspecified), the inhibition was 2%.

As to `Cc1ccc(S(=O)(=O)NCC2CCN(C(=O)Oc3ccccc3)CC2)s1`, the inhibition was -6.7%.

In the case of `COc1ccc(OCc2noc(-c3cccc(F)c3)n2)cc1`, the inhibition was -9.7%.

(Values after PubChem BioAssay AID1671202 (University of Kansas High Throughput Screening Laboratory, 2021).)
